Source: PubChem BioAssay (several laboratories)
ALR H2O2 inh: blocks human ALR sulfhydryl oxidase activity. P55789. purified ALR, DTT oxidation, H2O2 HRP-luminol luminescence. inhibition, % (concentration not given with the values). 290,000 tested, 3.8% active;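 active = mean replicate inhibition above about 79%, with every replicate also reaching it, limit read from the data; inconclusive = only one of the two criteria met; inactive = mean below limit and not every replicate reaching it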
MLLE-PAM2 inh: blocks PAM2 peptide binding to the PABP1 MLLE domain; 360,000 tested, 0.36% active; GST-MLLE / FITC-PAM2 fluorescence polarization; P11940; inhibition, % at 20 µM; in the data active = inhibition above about 35%, passing the limit was not always enough;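 also: plate controls were DMSO wells with GST-MLLE for no effect and wells lacking GST-MLLE protein for full effect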
PABP FP inh: PABP-poly(A) binding inhibition; P11940; PABP-poly(A) RNA binding, fluorescence polarization; inhibition, % at 35 µM; 290,000 tested, 1% active;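 also: calls also rest on retests at 20 µM and on dose response follow-up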
eIF4H inh: inhibitors of RNA binding by human eIF4H; 290,000 tested, 0.94% active; eIF4H fluorescence polarization binding assay; inhibition, % at 35 µM;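 also: calls also rest on retests at 20 µM and on dose response follow-up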
Efflux pump inh: inhibitors of Candida antifungal efflux pumps expressed in yeast. S. cerevisiae Candida pump triplex, Nile Red efflux. inhibition, % at 10 µM. 330,000 tested, 0.44% active;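 active = plate passing quality check with inhibition over a set limit, or well fluorescence over plate mean plus 4 SD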;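 also: Nile Red retained in pooled yeast measured as flow cytometry median fluorescence; 0% = buffer negative control and 100% = Enniatin B positive control; higher means more Nile Red kept so more efflux inhibition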
UBC9 SUMO inh: blocks human SUMOylation mediated by UBC9 | 290,000 tested, 0.36% active | P63279 | inhibition, % at 35 µM | HTRF SUMOylation assay, SAE1/SAE2 + UBC9, in vitro; in the data active = inhibition above about 50%, passing the limit was not always enough; inconclusive = no clear call, values can overlap the other calls
Target sequence (P63279 whole entry, looked up): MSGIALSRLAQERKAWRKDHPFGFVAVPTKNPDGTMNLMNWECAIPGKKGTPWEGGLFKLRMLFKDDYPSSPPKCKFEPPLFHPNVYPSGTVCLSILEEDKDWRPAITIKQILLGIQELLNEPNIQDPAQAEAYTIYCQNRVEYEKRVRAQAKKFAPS
The depositor's hits bear a star. Most compounds without a hit are left out; they make up all but 4.7% or so of the library. Unless noted, no rule for the calls is given here.

`N#C/C(=N/O)c1nc(-c2ccc(F)cc2)cs1` gave ALR H2O2 inh 98*, MLLE-PAM2 inh -4, PABP FP inh 5, eIF4H inh 20, Efflux pump inh 0 and UBC9 SUMO inh 20.
Screening CCOC(=O)C1CCN(c2cc3c(cc2NC(=O)c2cc(OC)ccc2Br)n(C)c(=O)n3C)CC1 returned MLLE-PAM2 inh 3, PABP FP inh 15, eIF4H inh 14, Efflux pump inh 0 and UBC9 SUMO inh inconclusive.
CCn1c(/C=C/Nc2ccccc2)[n+](CC)c2cc(Cl)c(Cl)cc21 was read as ALR H2O2 inh 8, MLLE-PAM2 inh -121, PABP FP inh 3, eIF4H inh -5, Efflux pump inh 0 and UBC9 SUMO inh -21.
C=CCn1c(SCC(=O)c2ccc(O)c(O)c2)nnc1-c1cccc(OC)c1 was read as ALR H2O2 inh 99*, MLLE-PAM2 inh -36 and Efflux pump inh 1.
Screening COc1ccccc1CNC(=O)C1CCN(c2ncnc3c2nc2n3CCCCC2)CC1 returned ALR H2O2 inh -4, MLLE-PAM2 inh 17, PABP FP inh -7, eIF4H inh -13, Efflux pump inh 0 and UBC9 SUMO inh 20.
`O=C(c1ccccc1)N1CCN(C(=O)c2ccc([N+](=O)[O-])cc2)CC1` gave ALR H2O2 inh -5, MLLE-PAM2 inh -1, PABP FP inh 0, eIF4H inh 1, Efflux pump inh 0 and UBC9 SUMO inh 3.
CCOC(=O)N1CCC(N(CCN(C)C)C(=S)Nc2ccccc2OCC)CC1 was read as ALR H2O2 inh -4, MLLE-PAM2 inh 22, PABP FP inh 54*, eIF4H inh active, Efflux pump inh 0 and UBC9 SUMO inh 4.
For COc1cc(-c2cc3nc(NCc4ccco4)ccn3n2)cc(OC)c1OC the results were MLLE-PAM2 inh -14.
Cc1ccc(C)c(NCc2n[nH]c(=S)n2-c2ccccc2)c1 was read as ALR H2O2 inh 86*, MLLE-PAM2 inh 9, PABP FP inh -14, eIF4H inh 5, Efflux pump inh 0 and UBC9 SUMO inh 16.
Nc1c(C(=O)NCC2CCCO2)sc2nc3c(c(-c4ccco4)c12)CC/C3=C\c1ccco1 (configuration not stated) was read as MLLE-PAM2 inh -34, PABP FP inh 2, eIF4H inh 110* and UBC9 SUMO inh inconclusive.
For Cc1ccccc1-c1nc(CS(=O)CC(=O)NC2CCCCC2)c(C)o1 (configuration not stated) the results were ALR H2O2 inh 99*, MLLE-PAM2 inh 20, PABP FP inh 5, eIF4H inh -6, Efflux pump inh 0 and UBC9 SUMO inh -13.
`CC(C)c1c(O)nc(SCC(=O)Nc2ccc3c(c2)CCC3)[nH]c1=O` gave ALR H2O2 inh 99*, MLLE-PAM2 inh 1, PABP FP inh -3, eIF4H inh 2, Efflux pump inh 0 and UBC9 SUMO inh -3.
For CCOC(=O)C1=C(N)OC2=C(C(=O)CCC2)C1c1ccccc1OCC (configuration not stated) the results were ALR H2O2 inh 78*, MLLE-PAM2 inh -7, PABP FP inh -3, eIF4H inh -5, Efflux pump inh 0 and UBC9 SUMO inh 13.
Screening COc1ccccc1OCCC(=O)Nc1cccc(S(=O)(=O)N2CCOCC2)c1 returned ALR H2O2 inh -6, MLLE-PAM2 inh -5 and Efflux pump inh 0.
For Cc1ccc(NCc2ccccc2O)cc1C the results were ALR H2O2 inh 91*, MLLE-PAM2 inh 14, PABP FP inh -6, eIF4H inh -5, Efflux pump inh 0 and UBC9 SUMO inh -1.
COc1ccc(/C=C(/NC(=O)c2ccc(Br)o2)C(=O)Nc2cccc(C(=O)O)c2)cc1 was read as MLLE-PAM2 inh 12.
NC(=O)c1nnsc1-c1ccco1 was read as MLLE-PAM2 inh 1.
For NC(=S)c1cnn2c(-c3cccc(C(F)(F)F)c3)ccnc12 the results were ALR H2O2 inh -7, MLLE-PAM2 inh 38*, PABP FP inh 2, eIF4H inh -4, Efflux pump inh 0 and UBC9 SUMO inh 15.
Screening COc1ccc(NC(=O)CSc2cn[nH]n2)c(OC)c1 returned ALR H2O2 inh -7, MLLE-PAM2 inh 8, PABP FP inh 5, eIF4H inh -1, Efflux pump inh 0 and UBC9 SUMO inh 5.
`CCCNC(=O)c1ccc(N2CCC3(CC2)CC(c2ccccc2)=NO3)c(NC(=O)c2ccccc2)c1` gave ALR H2O2 inh -3, MLLE-PAM2 inh -2, PABP FP inh 4, eIF4H inh -7, Efflux pump inh 0 and UBC9 SUMO inh 5.
CCN(CC(=O)NCc1ccc(Cl)cc1)C(=O)/C=C/c1ccco1 was read as ALR H2O2 inh 6, MLLE-PAM2 inh -7, PABP FP inh 56*, eIF4H inh 16*, Efflux pump inh 0 and UBC9 SUMO inh 9.
For Cc1cccc(NC2SC(=O)NC2=O)c1 (configuration not stated) the results were ALR H2O2 inh 1, MLLE-PAM2 inh 52*, PABP FP inh -12, eIF4H inh 6, Efflux pump inh 0 and UBC9 SUMO inh 7.
For CCCCn1c(NCc2cc(C)ccc2O)nc2ccccc21 the results were MLLE-PAM2 inh -3.
`CCOC(=O)C1CCN(C(=O)CN(c2ccc(OC)cc2)S(=O)(=O)c2c(C)nn(C)c2C)CC1` gave MLLE-PAM2 inh 11, PABP FP inh 16, eIF4H inh -2, Efflux pump inh 0 and UBC9 SUMO inh 2.
`CCC(=O)Nc1ccc(SC#N)cc1C` gave ALR H2O2 inh 98*, MLLE-PAM2 inh 59*, PABP FP inh 5, eIF4H inh -6, Efflux pump inh 0 and UBC9 SUMO inh 9.
For COc1cc(NS(=O)(=O)c2ccc(NC(=S)NC(=O)/C=C/c3ccc(F)cc3)cc2)ncn1 the results were ALR H2O2 inh 19, MLLE-PAM2 inh 41*, PABP FP inh 2, eIF4H inh 6, Efflux pump inh 0 and UBC9 SUMO inh 7.
For Cn1c(CN2CCCC2)nc2cc(NC(=O)COc3ccc([N+](=O)[O-])cc3)ccc21 the results were ALR H2O2 inh -9, MLLE-PAM2 inh -4, PABP FP inh -7, eIF4H inh -5, Efflux pump inh 0 and UBC9 SUMO inh 15.
S=C1NCCNC(=S)NCCOCCOCCN1 was read as ALR H2O2 inh 0, MLLE-PAM2 inh -47, PABP FP inh 81, eIF4H inh active, Efflux pump inh 0 and UBC9 SUMO inh -13.
`Cc1cc(Nc2ccccc2)n(CCO)n1` gave ALR H2O2 inh 99*, MLLE-PAM2 inh -4, PABP FP inh 8, eIF4H inh -5, Efflux pump inh 0 and UBC9 SUMO inh 20.
